Consider 18 molecules from PubChem BioAssay (NCATS).

In assay [1] the test system is C33A. In words: Primary qHTS to identify gynecologic anti-cancer compounds using libraries of approved drugs and bioactive compounds (AID 1345084). Note: nearly all actives have a fitted effect of over 55% in size. Note: potency is the fitted concentration of half-maximal effect. The following applies: Gynecologic cancer cell panel viability, ATPlite luminescence, 48 h; series mostly up to 57.5 µM. The method, boiled down: (§1)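 48 h compound exposure at 37 C, 5% CO2; five-point qHTS. ATPlite luminescence readout of cell ATP.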
For orientation: Quantitative high-throughput screening tests each substance at several concentrations.

The subject of assay [2] is CASKI. The assay is described as above. The following applies: Gynecologic cancer cell panel viability, ATPlite luminescence, 48 h; series mostly up to 57.5 µM. In short, it runs like this: as §1
The subject of assay [3] is Es-2. Described as above. Conditions: Gynecologic cancer cell panel viability, ATPlite luminescence, 48 h; series mostly up to 57.5 µM. In short, it runs like this:
as §1
A general note: ATP-based viability assays read luminescence as a measure of living cells.

The test system of assay [4] is HeLa. Described as above. Conditions: Gynecologic cancer cell panel viability, ATPlite luminescence, 48 h; series mostly up to 57.5 µM. The method, boiled down: as §1
Assay [5] relates to Hek293T. Described as above. The following applies: Gynecologic cancer cell panel viability, ATPlite luminescence, 48 h, control line for the selectivity index; series mostly up to 57.5 µM. In short, it runs like this: as §1
The subject of assay [6] is JEG-3. The assay is described as above. The following applies: Gynecologic cancer cell panel viability, ATPlite luminescence, 48 h; series mostly up to 57.5 µM. The method, boiled down:
as §1

Assay [7] has as its system OV90. The assay is described as above. The following applies: Gynecologic cancer cell panel viability, ATPlite luminescence, 48 h; series mostly up to 57.5 µM. The method, boiled down: as §1
Assay [8] relates to SKOV3. The assay is described as above. Conditions: Gynecologic cancer cell panel viability, ATPlite luminescence, 48 h; series mostly up to 57.5 µM. In short, it runs like this: as §1
Assay [9] has as its system Tov-21-G. Described as above. The following applies: Gynecologic cancer cell panel viability, ATPlite luminescence, 48 h; series mostly up to 57.5 µM. The method, boiled down: as §1
In assay [10] the test system is Tov112D. Described as above. The following applies: Gynecologic cancer cell panel viability, ATPlite luminescence, 48 h; series mostly up to 57.5 µM. The method, boiled down:
as §1

Assay [11] deals with astro. In words: Drug repurposing screens with cells derived from glioblastoma tumor samples (AID 1345199). For activity, negative = cell killing: % is set by controls: 0 for no effect and ±100 for the full control effect. Note: nearly all actives have a fitted effect of over 40% in size. Note: potency is the fitted concentration of half-maximal effect. The following applies: viability, ATP luminescence, 48 h; series mostly up to 45.9 µM. In short, it runs like this:
(§2)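 Primary testing used CD133+ neurospheres from four GBM patients, seven concentrations, 48 h exposure and ATP-based viability; confirmation added three slower-growing patient lines.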

The subject of assay [12] is CAOV3. Kind of assay: Primary qHTS to identify gynecologic anti-cancer compounds using libraries of approved drugs and bioactive compounds (AID 1345084). Note: nearly all actives have a fitted effect of over 55% in size. Note: potency is the fitted concentration of half-maximal effect. Conditions: Gynecologic cancer cell panel viability, ATPlite luminescence, 48 h; series mostly up to 57.5 µM. In short, it runs like this:
as §1

The test system of assay [13] is PA-1. Described as above. The following applies: Gynecologic cancer cell panel viability, ATPlite luminescence, 48 h; series mostly up to 57.5 µM. In short, it runs like this: as §1
A short description of assay [14]: Drug repurposing screens with cells derived from glioblastoma tumor samples (AID 1345199). For activity, negative = cell killing: % is set by controls: 0 for no effect and ±100 for the full control effect. Note: nearly all actives have a fitted effect of over 40% in size. Note: potency is the fitted concentration of half-maximal effect. The following applies: GBM patient neurospheres viability, ATP luminescence, 48 h. The method, boiled down:
as §2

Assay [15] addresses Nuclear receptor subfamily 1 group I member 2 (Rattus norvegicus) (UniProt Q9R1A7). Kind of assay: qHTS assay for small molecule activators of the rat pregnane X receptor (rPXR) signaling pathway (AID 651751; call rule not given here; note: 0% is about no effect). The following applies: rPXR reporter cells, luciferase (One-Glo), 24 h.
The nature of assay [16]: qHTS assay for small molecule activators of the human pregnane X receptor (PXR) signaling pathway (AID 720659; call rule not given here; note: 0% is about no effect).
[17] abbreviates: at 45.9 µM (top of the series), tumour line B.
Setting [18] is: at 45.9 µM (top of the series), tumour line D.
[19] abbreviates: at 46 µM (top of the series), tumour line A.
The mark [20] stands for this setting: at 108 µM (top of the series), tumour line B.

Unmarked numbers belong to inactive results. Inconclusive results are not listed. Active and inactive are the calls of the source. Unless noted, calls come from the whole dose curve; as a rule, active = well fitted curve in the direction sought with a large enough effect; inconclusive = small, poorly fitted or top-dose-only effect, or another doubt; inactive = no such curve, though single readings can be large; an effect the other way counts as inactive or inconclusive.

Sequence of Nuclear receptor subfamily 1 group I member 2 (Rattus norvegicus) (Q9R1A7 whole entry, looked up): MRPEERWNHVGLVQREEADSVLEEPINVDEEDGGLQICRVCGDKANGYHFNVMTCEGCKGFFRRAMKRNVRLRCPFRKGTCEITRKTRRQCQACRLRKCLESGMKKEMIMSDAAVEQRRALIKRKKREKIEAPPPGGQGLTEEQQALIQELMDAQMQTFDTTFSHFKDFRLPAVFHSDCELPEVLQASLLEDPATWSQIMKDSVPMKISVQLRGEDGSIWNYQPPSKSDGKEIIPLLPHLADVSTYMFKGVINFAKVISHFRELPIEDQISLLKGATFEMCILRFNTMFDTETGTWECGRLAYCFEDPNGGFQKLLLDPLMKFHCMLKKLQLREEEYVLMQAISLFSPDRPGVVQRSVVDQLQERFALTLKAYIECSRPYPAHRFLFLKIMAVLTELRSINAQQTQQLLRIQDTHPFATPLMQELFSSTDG

Take `CC[C@H]1C[C@@H]2C[C@H]3c4[nH]c5ccc(OC)cc5c4CCN(C2)[C@@H]13`: the Potency result in [1], in assay [2], in assay [3], in assay [4], in assay [5] and in assay [6] was “inactive” in each case. Besides, the Potency entry in assay [8], in assay [9], in [10] and in assay [11] was “inactive” throughout. Also, the Potency in [7] was 31.6 µM (active).

Take `C[C@]12CC[C@H]3[C@@H](CCC4=CC(=O)CC[C@@]43C)[C@@H]1CC[C@@H]2C(=O)O`: the Potency result in [1], in assay [12], in assay [2], in assay [3], in assay [5] and in assay [6] was “inactive” in each case. Moreover, the Potency result in assay [7], in assay [13], in [8], in assay [9] and in assay [10] was “inactive” in each case.

`C=CCOC(Cn1ccnc1)c1ccc(Cl)cc1Cl` (configuration not stated): the Potency entry in [1], in assay [12], in assay [2], in assay [3], in [5] and in assay [6] was “inactive” in each case. Besides, the Potency entry in [9] and in assay [10] was “inactive” in each case. Further, the activity, negative = cell killing in [14] (setting [17]) is -23.6%; in assay [14] (setting [18]), -33.6%. In [14] (tumour line A), the Potency is 20 µM (active).

Turning to `CCC1(CC)C(=O)NC(=O)NC1=O`, the Potency entry in assay [1], in assay [12], in [2], in [3], in assay [4] and in [6] was “inactive” in each case. In addition, the Potency entry in [7], in [13], in assay [8], in assay [9], in [10] and in assay [11] was “inactive” each time. In addition, the activity, negative = cell killing in assay [14] (setting [17]) is 3.52%; in [14] (setting [18]), -15.8%; in [14] (setting [19]), -22.6%.

Turning to `COc1cc(C[C@@H](C)N)c(OC)cc1Br`, the Potency result in [1], in [12], in assay [3], in assay [4], in assay [5] and in [6] was “inactive” in each case. In addition, the Potency entry in [13], in [8], in assay [9], in assay [10] and in assay [11] was “inactive” each time. The activity, negative = cell killing in assay [14] (setting [20]) was -21.6%. In addition, in assay [14] (tumour line A), the Potency is 35.5 µM (active).

`CCC(=O)C(CCN(C)C)(c1ccccc1)c1ccccc1`: the Potency result in assay [1], in assay [2], in [3], in [4], in assay [5] and in [6] was “inactive” in each case. The Potency entry in assay [7], in [13], in assay [8], in assay [9] and in assay [10] was “inactive” each time.

As to `COc1ccc(CN2CCNCC2)c(OC)c1OC`, the Potency result in [1], in [2], in [3], in [4], in assay [5] and in assay [6] was “inactive” each time. Also, the Potency result in [7], in assay [13], in assay [8], in [9], in assay [10] and in assay [11] was “inactive” in each case. The activity, negative = cell killing was -2.66% in [14] (at 21.2 µM (top of the series), tumour line B) and -1.27% in [14] (at 21.2 µM (top of the series), tumour line D).

As for `CN1C(=O)CN=C(c2ccccc2)c2cc([N+](=O)[O-])ccc21`, the Potency entry in assay [1], in [2], in assay [3], in assay [4], in [5] and in [6] was “inactive” each time. The Potency result in assay [7], in assay [13], in [9] and in [10] was “inactive” in each case. Moreover, the activity, negative = cell killing is 1.05% in assay [14] (setting [17]), -22.1% in assay [14] (setting [18]) and -31.9% in assay [14] (setting [19]).

`CCN1CCCC1CNC(=O)C(O)(c1ccccc1)c1ccccc1` (configuration not stated): the Potency entry in assay [1], in [2], in assay [3], in [4], in assay [5] and in assay [6] was “inactive” in each case. Besides, the Potency entry in assay [7], in assay [13], in assay [8], in assay [9] and in [10] was “inactive” in each case.

As to `Cc1cccc(Cc2cnc[nH]2)c1C`, the Potency result in assay [1], in assay [2], in [3], in assay [4], in assay [5] and in assay [6] was “inactive” throughout. Besides, the Potency result in [7], in [13], in [8], in assay [9] and in assay [10] was “inactive” each time. Also, the activity, negative = cell killing in assay [14] (setting [17]) is -15.8%; in assay [14] (setting [18]), -4.57%. In addition, the Potency in assay [14] (tumour line A) is 35.5 µM (active).

`CN(C)C(=S)SSC(=S)N(C)C`: the Potency was 1.26 µM (active) in assay [1]; 11.2 µM (active) in assay [12]; 1.58 µM (active) in assay [8]; 12.6 µM (active) in assay [10]; 35.5 µM (active) in assay [14] (tumour line A); 35.5 µM (active) in assay [14] (tumour line B). For the same molecule, the Potency entry in [2] and in assay [4] was “inactive” each time.

Consider `O=C(CCCCl)c1ccc(F)cc1`, for which the Potency entry in assay [1], in assay [2], in assay [3], in assay [4], in assay [5] and in assay [6] was “inactive” in each case. For the same molecule, the Potency entry in assay [7], in assay [13], in [8], in [9] and in assay [10] was “inactive” throughout.

In the case of `O=C(O)CCCCCCNC1c2ccccc2CCc2ccccc21`, the Potency result in assay [1], in [2], in assay [3], in assay [4], in assay [5] and in [6] was “inactive” in each case. The Potency entry in assay [7], in assay [13], in assay [9], in assay [10] and in assay [11] was “inactive” each time. Further, the activity, negative = cell killing in assay [14] (setting [17]) was 2.2%; in assay [14] (setting [18]), -6.72%.

Consider `N#Cc1nn(-c2c(Cl)cc(C(F)(F)F)cc2Cl)c(N)c1S(=O)C(F)(F)F` (configuration not stated), for which the Potency entry in assay [1], in [12], in [2], in [3], in assay [4] and in assay [6] was “inactive” throughout. Besides, the Potency result in assay [7], in [13], in assay [9] and in [10] was “inactive” throughout. For the same molecule, the activity, negative = cell killing in [14] (setting [17]) was -25.5%. For the same molecule, the max response in [15] is -15%.

For `O=C(CCl)c1ccc(Cl)cc1Cl`, the Potency entry in assay [1], in assay [2], in assay [3], in assay [4], in assay [5] and in assay [6] was “inactive” in each case. Moreover, the Potency result in [7], in assay [13], in assay [8], in assay [9] and in assay [10] was “inactive” throughout. Besides, the activity, negative = cell killing in [14] (setting [18]) was -23.6%. Also, the Potency in assay [11] was 12.6 µM (active). The max response in assay [15] is -0.907%. Also, the outcome in assay [16] was inactive.

With `C[C@]12CC[C@H]3[C@@H](CC=C4C[C@@H](O)CC[C@@]43C)[C@@H]1CC[C@@H]2O`, the Potency entry in assay [1], in assay [2], in assay [3], in assay [4], in assay [5] and in assay [6] was “inactive” in each case. The Potency result in assay [7], in assay [13], in assay [8], in assay [9], in [10] and in assay [11] was “inactive” throughout. The activity, negative = cell killing in assay [14] (setting [17]) was -14.5%. The Potency in assay [14] (tumour line A) is 11.2 µM (active).

For `CNC(=O)NC(O)C(Cl)(Cl)Cl` (configuration not stated), the Potency result in assay [1], in [12], in [2], in [3], in assay [4] and in assay [6] was “inactive” in each case. Also, the Potency entry in assay [7], in assay [13], in assay [8], in assay [9], in assay [10] and in [11] was “inactive” throughout. Moreover, the figures for the activity, negative = cell killing in [14] (setting [17]), in assay [14] (setting [18]) and in assay [14] (setting [19]) were -2.48%, 7% and -5.01%, respectively.

Turning to `CCC(=O)OC1(c2ccccc2)CCN(C)CC1`, the Potency result in assay [1], in assay [2], in assay [3], in assay [4], in assay [5] and in [6] was “inactive” each time. Also, the Potency result in assay [7], in [13], in [8], in assay [9], in assay [10] and in assay [11] was “inactive” in each case. Besides, the activity, negative = cell killing in [14] (setting [20]) was -0.343%; in assay [14] (at 108 µM (top of the series), tumour line D) it was -13.5%. In assay [14] (tumour line A), the Potency is 50.1 µM (active).
